Bioassay records: PubChem, Broad Institute
U2OS ROS induce – inducers of reactive oxygen species in cancer cells; U2OS ROS induction, H2DCF-DA fluorescence; ROS induction (% of piperlongumine), % at 10 µM; hit rate 2% among 46,000; in the data active means ROS induction above about 79%, passing the limit was not always enough;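 further: 0% = DMSO vehicle median and 100% = reference compound median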
Numbers without * were called inactive. Only a selection was taken, and hits are over-represented in it overall.

SMILES | U2OS ROS induce
C[C@H]1CN([C@@H](C)CO)C(=O)c2cc(NC(=O)CCCCCC(=O)Nc3ccccc3N)ccc2O[C@H]1CN(C)Cc1ccc2c(c1)OCO2 | 2
C=C[C@]1(C)C[C@H](O)[C@H]2C(=C)C(=O)O[C@@H]2[C@H]1C(=C)CO | 15
CCOC(=O)c1c(NC(=O)c2nc3nc(C)cc(C(F)F)n3n2)sc2c1CCCC2 | 166*
Cc1ccc(NC(=O)Cn2cncc2-c2ccc([N+](=O)[O-])cc2)cc1C | -7
Cc1noc(C)c1NC(=O)N(C)C[C@@H]1OCCCC[C@@H](C)Oc2ccc(NC(=O)Nc3ccc(F)cc3)cc2C(=O)N([C@H](C)CO)C[C@@H]1C | 75
C[C@@H]1CN([C@@H](C)CO)C(=O)c2cccc(NS(=O)(=O)c3cn(C)cn3)c2O[C@H]1CN(C)Cc1ccc2c(c1)OCO2 | 86*
CC(C)NC(=O)Nc1ccc2c(c1)C(=O)N([C@H](C)CO)C[C@@H](C)[C@@H](CN(C)C(=O)Nc1ccc(C(F)(F)F)cc1)O2 | -8
C[C@H](CO)N1C[C@H](C)[C@H](CN(C)S(=O)(=O)c2ccc(Cl)cc2)Oc2ccc(NC(=O)c3ccncc3)cc2CC1=O | 102*
CCCC[C@@H](C)/C=C(C)/C=C(\C)C(=O)NC1=C[C@@](O)(/C=C/C=C/C=C/C(=O)NC2C(=O)CCC2=O)[C@@H]2O[C@@H]2C1=O | 9
C[C@@H]1CN([C@@H](C)CO)C(=O)c2cccc(NC(=O)Nc3ccc4c(c3)OCO4)c2O[C@H]1CN(C)Cc1ccc(C(=O)Nc2ccccc2N)cc1 | 41
Cc1ccc(S(=O)(=O)Nc2nc(C)cc(N3N=N3)n2)cc1 | 0
Cc1ccc2nc(-c3ccc(NC(=O)Cn4nc([N+](=O)[O-])c(Cl)c4C)cc3)sc2c1 | -3
C[C@H]1CN([C@@H](C)CO)C(=O)c2cc(NC(=O)Cc3cn(C)c4ccccc34)ccc2O[C@@H]1CN(C)Cc1ccc(C(F)(F)F)cc1 | 122*
C[C@@H]1CN([C@H](C)CO)C(=O)Cc2cc(NS(=O)(=O)c3ccc(F)cc3)ccc2O[C@H]1CN(C)Cc1ccc(C(F)(F)F)cc1 | 207*
Cc1ccccc1OCC(=O)NC(=S)Nc1ccccc1N1CCN(S(C)(=O)=O)CC1 | 61
CNC[C@H]1Oc2ccc(NC(=O)Nc3ccccc3)cc2CC(=O)N([C@@H](C)CO)C[C@@H]1C | -13
O=C(CCCN1C(=O)/C(=C\c2cccs2)SC1=S)Nc1ccc(O)cc1 | 3
O=c1oc2cc(O)ccc2cc1-c1nc2ccccc2s1 | 149*
COc1ccc(NC(=O)Nc2ccc3c(c2)CC(=O)N([C@@H](C)CO)C[C@H](C)[C@@H](CN(C)C(=O)Nc2ccc(F)cc2)O3)cc1 | 18
O=C(NC1CCCCNC1=O)c1csc2ccccc12 (centres undefined) | 4
COc1ccc(C(=O)Cn2c3ccccc3n3nc(-c4ccccc4)nc23)cc1OC | -3
Cc1ccc(Cl)c(OCC(=O)NCc2cccnc2)c1 | -7
CCn1c(SCC(=O)Nc2ccc(F)cc2F)nnc1-c1cccs1 | -9
CC(C)NC(=O)N(C)C[C@@H]1Oc2ncc(/C=C/c3ccccc3)cc2C(=O)N([C@H](C)CO)C[C@@H]1C | 15
CCOC(=O)c1nnn2c1nc(N(Cc1ccccc1)Cc1ccccc1)c1ccccc12 | 173*
SMILES | U2OS ROS induce
C[C@@H]1CCCCO[C@@H](CN(C)S(=O)(=O)c2ccc(F)cc2)[C@@H](C)CN([C@H](C)CO)C(=O)c2cc(NS(=O)(=O)c3cn(C)cn3)ccc2O1 | -3
C[C@H](CO)N1C[C@H](C)[C@H](CN(C)C(=O)Nc2cccc3ccccc23)Oc2ncc(C#CC(C)(C)O)cc2C1=O | 3
CN(/N=C/c1ccncc1)C1=NCCN1 | -11
O=C(CCN1C(=O)c2ccccc2C1=O)Nc1ccccc1-c1ccccc1 | -6
C[C@@H]1CN([C@@H](C)CO)C(=O)c2cccc(NC(=O)Nc3ccc4c(c3)OCO4)c2O[C@H]1CN(C)S(=O)(=O)c1ccc(Cl)cc1 | 6
COc1ccc(C[C@H](N)C(=O)N[C@H]2[C@@H](O)[C@H](n3cnc4c(N(C)C)ncnc43)O[C@@H]2CO)cc1 | 8
CCOc1cccc2cc(-c3nc4ccccc4s3)c(=O)oc12 | 17
COC(=O)c1sc(C(F)(F)F)c(-c2ccccc2)c1S(=O)(=O)NC(C)(C)C | -2
C[C@@H]1CN([C@@H](C)CO)C(=O)c2cc(NC(=O)C3CCCCC3)ccc2O[C@H]1CN(C)C(=O)Nc1ccc(F)cc1 | 13
Cc1ccc(S(=O)(=O)N(C)C[C@H]2Oc3ccc(NS(C)(=O)=O)cc3C(=O)N([C@@H](C)CO)C[C@H]2C)cc1 | -9
Cc1ccc(S(=O)(=O)c2cn(Cc3cccc(Cl)c3)c3cc4c(cc3c2=O)OCO4)cc1 | 98*
COc1ccc(/C=C/C(=O)O[C@@H]2[C@@H](O)[C@@H](O)[C@H](O[C@@H]3C=C(CO)[C@H]4[C@H](O[C@@H]5O[C@H](CO)[C@@H](O)[C@H](O)[C@H]5O)OC=C[C@H]43)O[C@H]2C)cc1O | 1
C[C@H]1CN([C@@H](C)CO)C(=O)Cc2cc(NS(=O)(=O)c3ccc(Cl)cc3)ccc2O[C@H]1CN(C)S(=O)(=O)c1cccs1 | 6
